Paper PMC5540273 (PLoS ONE, 2017)
“And” between values parts separate entries of the source, which are not always exact repeats. Equal values may be shown once.

Test system: FES
Conditions: concentration: 1 μM, replicates: in singlicate; n = 1
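Also: KINOMEscan kinase panel screen.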

| Compound | %Inh [%] |
| --- | --- |
| N#Cc1c(N2CCOCC2)sc(-c2ccn[nH]2)c1-c1ccc(Cl)cc1 | 27 |
| c1ccc(-c2cc(-c3c[nH]nc3-c3ccccn3)ccn2)cc1 [GW576604] | 0 |
| O=C(NCCCN1CCOCC1)c1cccc(Nc2nccc(Nc3ccc(Oc4ccccc4)cc3)n2)c1 [GW663929] | 16 |
| CCCCCc1nc2c(N)ncnc2n1CCCCC [SKF-97255] | 0 |
| Cc1c(Cn2c(C)nn3c(=O)cc(N4CCOC(C)C4)nc23)cccc1C(F)(F)F (centres unmarked) [GSK2344444] | 0 |
| O=C(NCCNc1ccnc(Nc2ccc(F)cc2)n1)c1cc2ccccc2s1 [GSK1379874] | 0 |
| CC(C)Oc1ccc2c(-c3ccnc(Nc4ccc(N5CCN(C)CC5)cc4)n3)cnn2n1 [GW696155] | 15 |
| COc1cc2c(cc1OCCN1CCN(C)CC1)ncc1c3ccc(C#N)cc3[nH]c21 | 0 |
| CC(=O)Nc1ccc(COc2ccc(Nc3ccnc4cc(-c5ccccn5)ccc34)cc2)cc1.Cl [GW440148] | 13 |
| CC(C)(C)n1cnc2c(N)ncnc21 [SKF-97359] | 0 |
| CN(C1=C(c2ccccc2)C(=O)NC1=O)c1ccccc1 [SB-334860] | 0 |
| Cl.Nc1ncnc2occ(-c3ccc(NC(=O)Nc4cc(C(F)(F)F)ccc4F)cc3)c12 [SB-707548] | 6 |
| NS(=O)(=O)c1cccc(-c2ccc3nccc(-c4cccc(S(N)(=O)=O)c4)c3c2)c1 [GW867253] | 0 |
| NS(=O)(=O)c1cccc(-c2ccc3ncc(N4CCOCC4)nc3c2)c1 [GSK1535721] | 6 |
| COc1ccc(CNC(=O)NC2CCN(c3ccnc(Nc4ccc(OC)cc4)n3)C2)cc1 (centres unmarked) [GSK1379727] | 1 |
| Cc1nnc(-c2ccc(C)c(-c3ccc(C(=O)Nc4ccc(NS(C)(=O)=O)cc4)cc3)c2)o1 [GW702865] | 0 |
| Cc1nnc(-c2ccc3occ(-c4ccc(C(C)O)cc4)c3c2)o1 (centres unmarked) | 17 |

| Compound | %Inh [%] |
| --- | --- |
| [2H]C([2H])(c1cccc(C(F)(F)F)c1C)n1ccn2c(=O)nc(N3CCOCC3)cc12 [GSK2336394] | 0 |
| NCC(NC(=O)c1cc(-c2cn[nH]c2)c(-c2ccnc3[nH]ccc23)s1)c1ccccc1.O=C(O)C(F)(F)F.O=C(O)C(F)(F)F (centres unmarked) [GSK1325775] | 0 |
| O=C(NCCNc1ccnc(Nc2ccc(F)cc2)n1)Nc1ccccc1F [GSK1379880] | 0 |
| COc1ccc(S(=O)(=O)NC2CCN(c3cc(C)nc(Nc4cccc(C#N)c4)n3)CC2)cc1.O=C(O)C(F)(F)F [GSK1653539] | 12 |
| O=C1NC(=O)C(N2CCc3ccccc32)=C1c1cccc(Cl)c1 [SB-408010] | 31 |
| O=c1cc(N2CCOCC2)nc2n(Cc3cccc(Cl)c3Cl)c(C3CC3)nn12 [GSK2358994] | 15 |
| O=c1cc(N2CCOCC2)nc2n(Cc3cccc(F)c3)ccn12 [GSK2297430] | 9 |
| Cl.Cl.Cl.Fc1ccc(-c2ncn(C3CCNCC3)c2-c2ccnc(Nc3ccccc3)n2)cc1 [SB-238039] | 0 |
| CSc1ccc(-c2cc3ncnc(SCC(=O)O)c3s2)cc1 | 9 |
| O=C(c1ccc(-c2cc(-c3c[nH]nc3-c3ccccn3)ccn2)cc1)N1CCOCC1 [GW812171] | 0 |
| COc1ccc(Nc2nccc(N3CCC(NC(=O)Nc4cc(C)ccc4C)C3)n2)cc1 (centres unmarked) [GSK1379741] | 0 |
| Fc1ccc(-c2nn3c(OCC(F)(F)F)cccc3c2-c2ccncc2)cc1 [GW514784] | 7 |
| N#Cc1ccc(-c2cc(-c3c[nH]nc3-c3ccccn3)ccn2)cc1 [GW693028] | 4 |
| COc1cc2ncn(-c3cc(OCc4sccc4Cl)c(C(N)=O)s3)c2cc1OC [GSK448459] | 0 |
| NS(=O)(=O)CCc1cccc(Nc2nccc(-c3c(-c4cccc(NC(=O)c5c(F)cccc5F)c4)nn4ccccc34)n2)c1 [GSK336735] | 22 |
| O=C(Nc1n[nH]c2cc(-c3cccc(F)c3)ccc12)C1CC1 [SB-735464] | 34 |

Test system: FGFR1
Conditions: concentration: 1 μM, replicates: in singlicate; 1 µM; n = 1

| Compound | %Inh |
| --- | --- |
| NCCNS(=O)(=O)c1ccc(-c2ccnc3[nH]ccc23)cc1 [GSK977617] | 57% and 38% |
| CC(C)(CN)c1nc(-c2ccc(Cl)c(O)c2)c(-c2ccncc2)[nH]1.O=C(O)C(F)(F)F [SB-477794] | 24% and 54% |
| Cl.Cl.Cl.Fc1ccc(-c2ncn(C3CCNCC3)c2-c2ccnc(Nc3ccccc3)n2)cc1 [SB-238039] | 11% and 0% |

Same assay, conditions: concentration: 1 μM, replicates: in singlicate; n = 1

| Compound | %Inh [%] |
| --- | --- |
| N#Cc1c(N2CCOCC2)sc(-c2ccn[nH]2)c1-c1ccc(Cl)cc1 | 7 |
| c1ccc(-c2cc(-c3c[nH]nc3-c3ccccn3)ccn2)cc1 [GW576604] | 0 |
| O=C(NCCCN1CCOCC1)c1cccc(Nc2nccc(Nc3ccc(Oc4ccccc4)cc3)n2)c1 [GW663929] | 0 |
| CCCCCc1nc2c(N)ncnc2n1CCCCC [SKF-97255] | 11 |
| Cc1c(Cn2c(C)nn3c(=O)cc(N4CCOC(C)C4)nc23)cccc1C(F)(F)F (centres unmarked) [GSK2344444] | 3 |
| O=C(NCCNc1ccnc(Nc2ccc(F)cc2)n1)c1cc2ccccc2s1 [GSK1379874] | 0 |
| CC(C)Oc1ccc2c(-c3ccnc(Nc4ccc(N5CCN(C)CC5)cc4)n3)cnn2n1 [GW696155] | 15 |
| COc1cc2c(cc1OCCN1CCN(C)CC1)ncc1c3ccc(C#N)cc3[nH]c21 | 0 |
| CC(=O)Nc1ccc(COc2ccc(Nc3ccnc4cc(-c5ccccn5)ccc34)cc2)cc1.Cl [GW440148] | 0 |
| CC(C)(C)n1cnc2c(N)ncnc21 [SKF-97359] | 0 |
| CN(C1=C(c2ccccc2)C(=O)NC1=O)c1ccccc1 [SB-334860] | 0 |
| Cl.Nc1ncnc2occ(-c3ccc(NC(=O)Nc4cc(C(F)(F)F)ccc4F)cc3)c12 [SB-707548] | 74 |
| NS(=O)(=O)c1cccc(-c2ccc3nccc(-c4cccc(S(N)(=O)=O)c4)c3c2)c1 [GW867253] | 11 |
| NS(=O)(=O)c1cccc(-c2ccc3ncc(N4CCOCC4)nc3c2)c1 [GSK1535721] | 0 |
| COc1ccc(CNC(=O)NC2CCN(c3ccnc(Nc4ccc(OC)cc4)n3)C2)cc1 (centres unmarked) [GSK1379727] | 0 |
| Cc1nnc(-c2ccc(C)c(-c3ccc(C(=O)Nc4ccc(NS(C)(=O)=O)cc4)cc3)c2)o1 [GW702865] | 0 |

| Compound | %Inh [%] |
| --- | --- |
| Cc1nnc(-c2ccc3occ(-c4ccc(C(C)O)cc4)c3c2)o1 (centres unmarked) | 0 |
| [2H]C([2H])(c1cccc(C(F)(F)F)c1C)n1ccn2c(=O)nc(N3CCOCC3)cc12 [GSK2336394] | 7 |
| NCC(NC(=O)c1cc(-c2cn[nH]c2)c(-c2ccnc3[nH]ccc23)s1)c1ccccc1.O=C(O)C(F)(F)F.O=C(O)C(F)(F)F (centres unmarked) [GSK1325775] | 20 |
| O=C(NCCNc1ccnc(Nc2ccc(F)cc2)n1)Nc1ccccc1F [GSK1379880] | 0 |
| COc1ccc(S(=O)(=O)NC2CCN(c3cc(C)nc(Nc4cccc(C#N)c4)n3)CC2)cc1.O=C(O)C(F)(F)F [GSK1653539] | 0 |
| O=C1NC(=O)C(N2CCc3ccccc32)=C1c1cccc(Cl)c1 [SB-408010] | 5 |
| O=c1cc(N2CCOCC2)nc2n(Cc3cccc(Cl)c3Cl)c(C3CC3)nn12 [GSK2358994] | 0 |
| O=c1cc(N2CCOCC2)nc2n(Cc3cccc(F)c3)ccn12 [GSK2297430] | 6 |
| CSc1ccc(-c2cc3ncnc(SCC(=O)O)c3s2)cc1 | 5 |
| O=C(c1ccc(-c2cc(-c3c[nH]nc3-c3ccccn3)ccn2)cc1)N1CCOCC1 [GW812171] | 4 |
| COc1ccc(Nc2nccc(N3CCC(NC(=O)Nc4cc(C)ccc4C)C3)n2)cc1 (centres unmarked) [GSK1379741] | 0 |
| Fc1ccc(-c2nn3c(OCC(F)(F)F)cccc3c2-c2ccncc2)cc1 [GW514784] | 0 |
| N#Cc1ccc(-c2cc(-c3c[nH]nc3-c3ccccn3)ccn2)cc1 [GW693028] | 0 |
| COc1cc2ncn(-c3cc(OCc4sccc4Cl)c(C(N)=O)s3)c2cc1OC [GSK448459] | 0 |
| NS(=O)(=O)CCc1cccc(Nc2nccc(-c3c(-c4cccc(NC(=O)c5c(F)cccc5F)c4)nn4ccccc34)n2)c1 [GSK336735] | 44 |
| O=C(Nc1n[nH]c2cc(-c3cccc(F)c3)ccc12)C1CC1 [SB-735464] | 0 |
